Source: PubChem (National Center for Advancing Translational Sciences (NCATS))
KB-3-1 cytotox = qHTS assay for MDR1-selective chemotherapeutics: Primary screen using the parental adenocarcinoma cell KB-3-1; 400,000 tested, 1.4% active; KB-3-1 viability, CellTiter-Glo ATP luminescence, 72 h; Potency, µM (doses to about 46.1 µM), usual class: cytotoxic; also: nearly all actives have a fitted effect of over 60% in size
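KB-3-1 parental drug-naive adenocarcinoma cells in DMEM/10% FBS, incubated 72 h at 37 C with pin-transferred compounds across a concentration series. Viability by CellTiter-Glo luminescence; concentration-response curves fitted after normalization.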
DT40 TDP1 CPT = qHTS for Inhibitors of human tyrosyl-DNA phosphodiesterase 1 (TDP1): qHTS in cells in presence of CPT; chicken DT40 Tdp1-/-;hTDP1 cells + 20 nM CPT, ATP luminescence, 48 h; Potency, µM (highest dose often 46.2 µM), actives largely listed as inhibitors; 420,000 tested, 12% active; also: nearly all actives have a fitted effect of over 55% in size
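Chicken DT40 Tdp1-/- cells stably complemented with human TDP1 were seeded at 400 cells/well in medium containing 20 nM camptothecin, exposed to pin-transferred compounds, and grown at 37 °C for at least 48 hr. Viability was read as ATP luminescence.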
HT1080NT lethal = qHTS for induction of synthetic lethality in tumor cells producing 2HG: qHTS for the HT-1080-NT fibrosarcoma cell line; HT-1080-NT fibrosarcoma viability, CellTiter-Glo ATP luminescence, 48 h; Potency, µM (series often up to 46.1 µM), usual class: cytotoxic; 360,000 tested, 1.6% active; AID 686970, 2013;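 also: NT is the 2HG producing partner of a matched IDH1 knockdown line; nearly all actives have a fitted effect of over 55% in size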
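Compounds were tested in concentration-response format on HT-1080-NT cells for 48 hours at 37 degrees C. Cell viability came from CellTiter-Glo luminescence; curves were classified by r2, response magnitude and activity.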
KB-V1 MDR tox = qHTS assay for MDR1-selective chemotherapeutics: Primary screen using the drug-selected MDR subline cells KB-V1. KB-V1 MDR cells viability, CellTiter-Glo, 72 h. Potency, µM (doses to about 46.1 µM), hits mostly cytotoxic. AID 1347076, 2019. 400,000 tested, 3.4% active; also: nearly all actives have a fitted effect of over 60% in size
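KB-V1, DMEM (no phenol red) + 10% FBS; cpd pin-transferred, titration series; 72 h, 37 degrees C; CellTiter-Glo, luminescence. Data normalized, curve-fit.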
DT40 TDP1 no CPT = qHTS for Inhibitors of human tyrosyl-DNA phosphodiesterase 1 (TDP1): qHTS in cells in absence of CPT; AID 686978, 2013; 420,000 tested, 15% active; DT40 Tdp1-/- hTDP1 cells, no CPT, ATP luminescence, 48 h; Potency, µM (series often up to 46.2 µM), hits mostly inhibitors; also: nearly all actives have a fitted effect of over 55% in size
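Compound effects on proliferation are scored in DT40 Tdp1-/-;hTDP1 cells in the absence of CPT. ATP levels (CellTiter-Glo luminescence) are recorded after a ≥48 hr, 37 °C incubation.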
HT1080 IDH1KD tx = qHTS for induction of synthetic lethality in tumor cells producing 2HG: qHTS for the HT-1080-IDH1KD cell line | HT-1080 IDH1 knockdown viability, ATP luminescence, 48 h | Potency, µM (titrated, usually from 46.1 µM), hits mostly cytotoxic | 360,000 tested, 2% active
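IDH1KD HT-1080 cells, 750/well, RPMI + 5% FBS; compound pinned after 2 h settling; 48 h, 37 °C; CellTiter-Glo luminescence; % activity normalised to DMSO and no-cell wells; curves fitted, classed by r2 and efficacy.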
A number is an active result; i = inactive; ? = inconclusive; nt = not tested or not shown; [ ] = another dose, or the depositor's remark. Hits are enriched below; roughly 19% of the tested compounds scored in any of these assays. Calls follow the shape of the dose curve; as a rule, active = well fitted curve in the direction sought with a large enough effect; inconclusive = small, poorly fitted or top-dose-only effect, or another doubt; inactive = no such curve, though single readings can be large; an effect the other way counts as inactive or inconclusive.

SMILES	KB-3-1 cytotox	DT40 TDP1 CPT	HT1080NT lethal	KB-V1 MDR tox	DT40 TDP1 no CPT	HT1080 IDH1KD tx
CC(=O)c1ccc(N2CCN(c3ncnc4c3cnn4C)CC2)cc1	i	?	nt	i	8.2µM	nt
CCCC[C@@H]1CNC(=S)N1CCC12CC3CC(CC(C3)C1)C2	i	?	i	?	18.4µM	i
CCC1CN(C(=O)Nc2ccccc2C(F)(F)F)c2ccccc2O1 (stereo not drawn)	nt	i	nt	nt	i	nt
CCc1noc(C)c1C(=O)N(CC)c1nc2c(C)cccc2s1	i	?	i	i	18.4µM	i
COc1ccc(NC(=O)CCN2CCN(c3cccc(Cl)c3)CC2)cc1	i	?	nt	i	?	nt
COc1ccc(C(=O)CC(=O)C(=O)Nc2cccc(C(C)=O)c2)cc1	i	i	i	i	?	i
NC(=O)c1nsnc1-c1ccccc1O	i	i	i	i	i	i
Cc1cc(NC(=O)CSc2nc(C3CC3)nc3sc4c(c23)CCC(C)C4)no1 (stereo not drawn)	i	16.4µM	i	i	18.4µM	i[9.24 µM]
C/C(=N\NC(=O)c1cc(-c2ccccn2)nc2ccccc12)c1cccc([N+](=O)[O-])c1	i	i	i	i	?	i
C=CCNC(=O)/C(C#N)=C/c1ccccc1[N+](=O)[O-]	i	i	i	i	?	i
O=[N+]([O-])c1ccccc1C1Nc2cccc3cccc(c23)N1	i	7.3µM	i	i	?	i
CC1Cn2c(C(=O)NCCc3ccc(Cl)cc3)cc3cccc(c32)S1 (stereo not drawn)	i	16µM	nt	i	?	nt
Cc1ccccc1C(=O)N1CCC(C(=O)N2CCN(c3ncccn3)CC2)CC1	i	i	i	i	i	i
Cc1noc(C)c1CCC(=O)Nc1c(C(C)C)cccc1C(C)C	i	i	i	14.6µM	i	i
CCN(CC(=O)Nc1ccc2c(c1)OCCO2)C(=O)/C=C/c1cccc(OC)c1OC	i	i	i	i	i	i
Cc1ccc(NC(=O)CN(C)S(=O)(=O)c2ccc3[nH]c(=O)oc3c2)c(C)c1	i	i	i	i	i	i
Cc1cccc2sc(N(Cc3cccnc3)C(=O)c3ccco3)nc12	nt	i	nt	nt	i	nt
COC(Cn1c2c(c3cc(C)ccc31)CCCC2NCc1ccccc1)OC (stereo not drawn)	i	?	i	?	15µM	i
CCOc1ccc(CNC(=O)C2CCCN(S(=O)(=O)c3ccc4c(c3)CCCC(=O)N4)C2)cc1 (stereo not drawn)	?	nt	nt	i	nt	nt
CCOC(=O)N1CCN(C(=O)C2CCN(C(=O)c3ccccc3C)CC2)CC1	?	0.92µM	?	?	1µM	?
Cc1ccccc1OCC(=O)Nc1nnc(S(=O)(=O)N2CCCCCC2)s1	i	i	nt	i	i	nt
CCCCCCCCCC(=O)NNC(=O)c1c(O)c2ccccc2n(CCC)c1=O	i	?	i	i	?	i
CC1=CC(=O)C(C(C)C)=C/C1=C(\c1cc(C(C)C)c(OP(=O)(O)O)cc1C)c1ccccc1C(=O)O	16µM	?	?	?	21µM	23µM
O=C(Nc1ccc(-c2nc3cc(NC(=O)c4ccccc4F)ccc3o2)cc1)c1ccccc1F	i	15µM	nt	?	13µM	nt
Cc1c(C(=O)N2CCOCC2)cc(C(C)(C)C)n1-c1ccccc1	i	?	i	i	21µM	i
O=C1CSC2(CCN(CCCN3c4ccccc4Sc4ccc(Cl)cc43)CC2)N1	nt	23.7µM	nt	nt	9.44µM	nt
